# Data as given in ChEMBL document CHEMBL3988442, “University of Dundee, Small-Polar-MMV Screening Library” (2021).
# About 950 (1.4%) of roughly 69,000 compounds showed an effect of 50% or more. What follows is part of a selection rich in strong results, with near analogues and random picks from the rest.
# System: Mycobacterium tuberculosis
# Experiment: Cornell M. t heat shock assay; also: in the data most compounds retested in dose-response had high values
# Type: functional, organism-based
# Set-up: dose or concentration left out as unconfirmed
row,SMILES,Percent Effect
1,COCC(=O)NC[C@H]1CC[C@H](c2ccnc3ncnn32)CC1,20.19%
2,c1cnc(-c2nc(CN3CCn4c(nnc4C4CC4)C3)cs2)nc1,18.84%
3,O=C(O)C(F)(F)F.c1cc(CN2CCc3c(nnn3CC3CC3)C2COCC2CC2)co1 (centres undefined),-36.71%
4,CCc1cc(N2CCC(NC(=O)CCC3CCCO3)CC2)ncn1 (centres undefined),-18.51%
5,O=C(CN1CCCC1c1nc2cc(F)ccc2[nH]1)NCc1ccccn1 (centres undefined),-20.62%
6,O=C(N1CCCC1)N1CC[C@H]2[C@H]1CCN2c1ncccn1.O=C(O)C(F)(F)F,-10.67%
7,COCCNS(=O)(=O)c1cccc2c1CN(C(=O)c1cnccn1)CC2,3.399%
8,Cc1cc(C)nc(N2CCCC(c3cccc(-n4ccnc4)n3)C2)n1 (centres undefined),68.58%
9,Cc1csc(NC(=O)Cn2nc(C)ccc2=O)n1,-1.06%
10,Cc1cccnc1CN(C)C(C(=O)O)c1ccc(C(C)(C)C#N)cc1 (centres undefined),35.15%
11,Cc1noc(C)c1CN1CCO[C@H]2CN(Cc3nccn3C)C[C@H]21.O=C(O)C(F)(F)F.O=C(O)C(F)(F)F,-6.105%
12,CCCS(=O)(=O)N1CC(=O)N(CCCc2ccccc2)CC(O)C1 (centres undefined),-29.16%
13,CCOC[C@]12COC[C@H]1CN(Cc1ccc3c(c1)OCO3)C2.O=C(O)C(F)(F)F,12.44%
14,O=C(O)C(F)(F)F.O=S(=O)(C1CC1)N1CCO[C@@H]2CC(COCc3cccnc3)C[C@H]21 (some centres undefined),22.38%
15,CN(CCCc1cc(-c2ccc(F)cc2)n(C)n1)CC(=O)NC(N)=O,24.77%
16,Cc1ccc(CNC(c2ccccc2)c2nccn2C)cc1C (centres undefined),103.6%
17,Cc1cnn(CC2CN(Cc3nc4ccccc4c(=O)[nH]3)CCO2)c1 (centres undefined),8.669%
18,Cc1cc2nc(C(C)C)cc(NCc3ccncc3)n2n1,10.36%
19,Cc1nnc(N2CC[C@H]3O[C@H](C(=O)NCc4ccccn4)CC[C@H]32)s1.O=C(O)C(F)(F)F.O=C(O)C(F)(F)F,-4.989%
20,COCCNC(=O)c1cc(-c2cc[nH]n2)n2ccccc12.O=C(O)C(F)(F)F,-6.749%
21,Cc1noc(C)c1CN1CC[C@H]2[C@H]1CCN2CC1CCOCC1.O=C(O)C(F)(F)F.O=C(O)C(F)(F)F,-9.429%
22,CN(C)CCOCc1cncc2c1CCN(C1CCOCC1)C2.O=C(O)C(F)(F)F.O=C(O)C(F)(F)F.O=C(O)C(F)(F)F,38.62%
23,Cn1ccc(C(=O)Nc2nnc(-c3ccccn3)[nH]2)cc1=O,24.76%
24,COc1ccccc1N1CCC(CNCc2cccc(OC)c2OC)C1 (centres undefined),81.84%
25,CC(c1ccccn1)N(C)Cc1cccc(C(=O)Nc2nccn2C)c1 (centres undefined),74%
26,COc1cc(CNCc2ccnc(N3CCCC3)c2)cc(OC)c1.Cl,5.029%
27,O=C(Nc1ccccc1)[C@H]1C[C@@H]2CN(S(=O)(=O)C3CC3)C[C@H]1O2,2.732%

row,SMILES,Percent Effect
1,Cc1cccnc1C(Cc1ccsc1)NC(=O)Cn1cccnc1=O (centres undefined),-0.9287%
2,O=S(=O)(Cc1nc(C2CC2)no1)c1cc(F)ccc1F,12.65%
3,O=C(NCC1CC1)C1CN(Cc2ccncc2)Cc2ccnn2C1.O=C(O)C(F)(F)F.O=C(O)C(F)(F)F.O=C(O)C(F)(F)F (centres undefined),-17.14%
4,Cc1ccc(C(N)c2cccc(S(C)(=O)=O)c2)c(C)c1.Cl (centres undefined),1.87%
5,CC(C)=CCN1C(=O)[C@H]2CC[C@@H]1CN(Cc1cccnc1N)C2,105.7%
6,O=C(NC1CCS(=O)(=O)C1)c1cn(C2CC2)c(=O)c2ccccc12 (centres undefined),62.62%
7,Cn1cc(-c2nc(CN3CCc4c(ncn4C)C3)cs2)cn1,-15.5%
8,CCO[C@@H]1CC[C@H]2[C@H]1OCCN2CC1CCC1.O=C(O)C(F)(F)F,-27.51%
9,COCC(C)NCc1ccc2[nH]c(C)c(C)c2c1 (centres undefined),-11.87%
10,N#Cc1cccc(CN2C[C@@H]3CN(c4ncccn4)C[C@@H]3C2)c1.O=C(O)C(F)(F)F,29.7%
11,Cn1cc(NC(=O)CCc2ccsc2)ccc1=O,27.26%
12,O=S(=O)(c1ccc2c(c1)OCCO2)N1CCc2ccccc2C1,-4.595%
13,CCC(=O)N1CCC2(CC1)COCCN2Cc1ccc(F)cc1.O=C(O)C(F)(F)F,-30.34%
14,CN(Cc1cncnc1)[C@@H]1CN(C(=O)c2ccco2)[C@@H]2CCCO[C@H]12.O=C(O)C(F)(F)F,50.13%
15,O=C(O)C(F)(F)F.O=C(O)C(F)(F)F.c1cnc(N2CCO[C@H]3CN(CC4CC4)C[C@H]32)nc1,-34.72%
16,CCOC(=O)C(CO)NC(=O)CCc1cccc(OC2CCCC2)c1 (centres undefined),-10.42%
17,O=C(O)Cn1ccc(=O)c2cc(Cl)ccc21,63.91%
18,CN(C)CC(=O)N1CCC2(CCc3ccc(-c4ccncc4)cc32)CC1.O=C(O)C(F)(F)F.O=C(O)C(F)(F)F,-52.11%
19,Nc1ccnc(-c2cc(NC3CCNCC3)nc3[nH]ccc23)c1,14.8%
20,CCS(=O)(=O)Nc1cnn(Cc2cccc(Cl)c2)c1,69.75%
21,Cc1oc(-c2nc(C#N)c(NC3CC3)o2)cc1S(=O)(=O)N1CCCC1,-1.847%
22,CN1C(=O)CCN(C(=O)C2CCCCC2)c2ccccc21,-13.68%
23,Cc1noc(C)c1CN1CCO[C@H]2CN(C(=O)N3CCCC3)C[C@H]21.O=C(O)C(F)(F)F,-20.16%
24,Fc1cc(F)cc(CN2CCC(c3cc4ncccc4cn3)CC2)c1,17.06%
25,O=C(Nc1ccccc1)N1C(CO)[C@]2(O)CC[C@H]1CC2 (some centres undefined),-13.23%
26,Cc1csc(CN2CCn3c(COc4cccnc4)cnc3C2C)n1.O=C(O)C(F)(F)F.O=C(O)C(F)(F)F (centres undefined),18.26%
27,CC(C)CCn1c(=O)nc2n1C(=O)N(c1ccc(F)cc1)C2,4.203%
